Source: PubChem BioAssay
MCF10A rerep: inducers of DNA re-replication in MCF 10A breast cells; MCF 10A DNA re-replication, Hoechst nuclear intensity, 48 h; Potency, µM (series often up to 46.1 µM), for the others: at the highest dose activity, positive = re-replication, usual class: activators; 350,000 compounds, 2.9% hits; AID 624296; further: % of control where 0% means no effect; nearly all actives have a fitted effect of over 50% in size
SW480 rerep: inducers of DNA re-replication in SW480 colon cancer cells. SW480 DNA re-replication, Hoechst DNA content imaging, 48 h. 340,000 compounds, 1.8% hits. Potency, µM (doses to about 46.1 µM), for inactives: at the highest dose re-replication activation, usual class: activators. AID 624297; further: % of control where 0% means no effect; nearly all actives have a fitted effect of over 55% in size
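Image-based DNA-content assay: after two days of treatment, nuclei were labelled with the DNA dye Hoechst and imaged, and hits were compounds raising the count of nuclei showing high fluorescence intensity.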
ELG1 genotoxic: inducers of genotoxicity in HEK293T ELG1-luciferase cells. Potency, µM (titrated, usually from 46 µM), without a hit: at the top dose activity change, positive = activation, hits mostly activators. HEK293T ELG1-luciferase reporter, luminescence, 16 h. 330,000 compounds, 1.3% hits; further: % of control where 0% means no effect; nearly all actives have a fitted effect of over 60% in size
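ELG1-luciferase HEK293T cells, 2,000/well; compound pinned in; 16 hr, 37 °C, 5% CO2; ONE-Glo, 30 min RT; luminescence on CCD imager.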
A-T KAP1 phos: potential ataxia-telangiectasia treatment | Potency, µM (titrated, usually from 57.5 µM), for the others: top-dose activation, hits mostly activators | F2112 A-T fibroblasts, KAP-1 phosphorylation AlphaLISA; neocarzinostatin DNA damage 30 min before lysis | 320,000 compounds, 0.19% hits; further: % of control where 0% means no effect; nearly all actives have a fitted effect of over 45% in size
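ATM-like activity read as KAP-1 phosphorylation via AlphaLISA donor/acceptor antibody pairs after lysis and 6 hr at 25C. Cells were ATM-null patient fibroblasts (F2112, hTERT), dosed 60 min, then exposed to the DSB inducer NCS for 30 min.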
p53 reactivator: mutant p53 re-activation in reporter cells | H1299 p53-A138V BP100-luciferase reporter, luminescence, 24 h | Potency, µM (top dose mostly 92.2 µM), without a hit: at the highest dose activity change, positive = activation, most hits filed as activators | 320,000 compounds, 0.063% hits | AID 504706; further: % of control where 0% means no effect; nearly all actives have a fitted effect of over 45% in size
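p53-null H1299 cells stably carrying temperature-sensitive p53-A138V and a BP100-luciferase reporter were pinned with compounds (4-point, 1:5 series) and held 24 hrs at 37 deg C. Luminescence was read 10 min after detection reagent.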
ELG1 repair inh: blocks ELG1-dependent DNA repair in HEK293T cells | HEK293T ELG1-luciferase reporter, luminescence, 16 h; DNA damage induced by 5-fluorouridine | Potency, µM (top dose mostly 46.1 µM), without a hit: top-dose activity change, negative = inhibition, usual class: inhibitors | 330,000 compounds, 2.3% hits; further: on the % scale 0 is the no-effect control and ±100 the full control effect; nearly all actives have a fitted effect of over 55% in size
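Quantitative HTS, concentration-response format. 2,000 cells/well co-treated with 5-fluorouridine and compound, 16 hr in 5% CO2 at 37 °C; ONE-Glo luminescence read after 30 min.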
An asterisk follows results filed as active; u = inconclusive; x = not tested or not shown. Only some compounds are listed: those with a hit (about 7.1% of all), similar ones and a draw of the others. The call rests on the fitted dose curve; in most records, active means well fitted curve in the direction sought with a large enough effect; inconclusive means small, poorly fitted or top-dose-only effect, or another doubt; inactive means no such curve, though single readings can be large; an effect the other way counts as inactive or inconclusive. Potency means the concentration at half of the fitted maximal effect.

SMILES | MCF10A rerep | SW480 rerep | ELG1 genotoxic | A-T KAP1 phos | p53 reactivator | ELG1 repair inh
O=C(Nc1ccc(-c2ccccc2)cc1)c1ccc2c(c1)S(=O)(=O)c1ccccc1C2=O | -2% | -1% | x | x | x | x
Cn1c(-c2ccccc2F)cc2onc(-c3ccccc3)c2c1=O | -5% | -10% | 0.46µM* | 20% | 8% | u
Cc1ccc(C(=O)Nc2cccc(C(=O)NC3CCCC3)c2)cc1 | -4% | 4% | -7% | 9% | -6% | -5%
COc1ccc(CNC(=O)C(C#N)c2nc3ccccc3nc2N2CCN(C)CC2)cc1 (stereo unspecified) | 2% | 1% | -1% | -5% | -2% | -14%
C=CCNc1nc2ccccc2c(=O)[nH]1 | -17% | -13% | 0% | -3% | -1% | -5%
O=c1[nH]cnc2c1sc1nc(C(F)F)cc(-c3ccccc3)c12 | 0% | u | u | 0% | 4% | u
O=C(/C=C/c1ccccc1)NC(NC(=S)Nc1ccc(Cl)cc1Cl)C(Cl)(Cl)Cl (stereo unspecified) | 12µM* | u | 7% | 10% | 20% | u
CCOc1ccccc1Nc1nnc(SCc2nnc(-c3cc(OC)c(OC)c(OC)c3)o2)s1 | u | 0% | -6% | -1% | -15% | 5.8µM*
CC(=O)N[C@H]1[C@H]([C@H](O)[C@H](O)CO)O[C@](O)(C(=O)O)C[C@@H]1O | 3% | -1% | x | x | x | x
COc1ccc(C2NC(=S)NC(C)=C2C(=O)c2ccccc2)cc1OC (stereo unspecified) | u | 23µM* | 10% | -1% | -23% | 1%
N#Cc1cnn(-c2ccccc2)c1NC(=O)c1ccccc1F | 1% | 53% | 1% | 0% | -3% | 1%
Cc1cccc(C)c1NC(=O)COC(=O)c1cccc2c1C(=O)c1ccccc1C2=O | 3% | u | 2% | 5% | -6% | 12µM*
OCc1ccnc2c(O)cccc12 | 5.2µM* | 1.2µM* | -7% | 0% | -31% | u
COc1ccc(NC(=O)c2ccc3c(c2)NC(=O)CS3)cc1 | -4% | -35% | 8% | -5% | u | u
O=C1/C(=C/c2cccnc2)CCc2c1[nH]c1ccccc21 | u | 21µM* | -3% | 4% | 13% | 15%
O=C(Nc1nccs1)c1ccc(F)c(S(=O)(=O)N2CCOCC2)c1 | -9% | -26% | -10% | 6% | -7% | -29%
CCC(CC)c1nn2c(N)c(/C=C3\C(C)=Nc4ccccc43)c(=O)nc2s1 | 23µM* | -6% | 0% | -27% | 3% | 8%
Cc1ccc(CN2C(=O)CCC2C(=O)NCCc2ccccc2)cc1 (stereo unspecified) | 12% | -7% | 4% | -25% | 0% | 16%
COc1ccc(C#Cc2c(-c3ccccc3)n(-c3ccccc3)c3ccc(CO)cc23)cc1 | 21µM* | u | -6% | 21% | 6% | -13%
COCCCNC(=S)NCCNc1nc2c(C)c(C)ccc2cc1C#N | 23µM* | u | -9% | 3% | -5% | u
CCNc1nc2c(c(=O)[nH]c(=O)n2C)n1CCCc1ccccc1 | 10% | 4% | 7% | 7% | 12% | -1%
CNC(=S)N/N=C/c1ccccc1Cl | -2% | -12% | 4% | 13% | 9% | u
COc1ccccc1C(=O)NCCN=C1NS(=O)(=O)c2ccccc21 | 8% | -25% | 2% | 11% | -4% | -4%
